Several values for one entry are separate records, joined by “and”; a condition that tells them apart may be missing. Equal entries are not always repeated. Inconclusive results are not listed. A call without a number means that no potency is given here. Where a structure was tested more than once in an assay, its records may differ in their call. Activity calls are given as the source filed them. Calls come from the whole dose curve; as a rule, active = well fitted cell-killing curve with a large enough effect in the repeat runs; inconclusive = weak or mixed curves, or effect the other way; inactive = flat fitted curve, though single readings scatter.
Assay: qHTS RealTime-Glo MT Cell Viability Assay in HEK293 cells - 16 hour (AID 1224872); note: nearly all actives have a fitted effect of over 50% in size; for activity change, negative = cytotoxicity: top concentration of the series differs between compounds
Conditions: RealTime-Glo luminescence; series mostly up to 76.8 µM; activity change, negative = cytotoxicity: at the top concentration
Description: National Center for Advancing Translational Sciences [NCATS]
NIH Chemical Genomics Center [NCGC]
U.S. Environmental Protection Agency [EPA]
National Institutes of Environmental Health Sciences [NIEHS]
National Toxicology Program [NTP]
U.S. Food and Drug Administration [FDA]
Measure of cell viability is critical in the cell-base assay. Analysis of cell viability is necessary for the characterization of cell responses to cytotoxic drugs and environmental stress. A RealTime-Glo MT Cell Viability Assay to monitor cell viability in real time of continues cell culture during 40 hours of compound treatment was used to screen Tox21 10K library compounds in Hek293 cells. The RealTime-Glo MT Cell Viability Assay is a nonlytic, homogeneous, bioluminescent method to measure cell viability in real time using a simple, plate-based method. The assay involves adding NanoLuc luciferase and a cell-permeant prosubstrate to cells in culture. Viable cells reduce the proprietary prosubstrate to generate a substrate for NanoLuc luciferase. This substrate diffuses from cells into the surrounding culture medium, where it is rapidly used by the NanoLuc Enzyme to produce a luminescent signal. The signal correlates with the number of viable cells, making the assay well suited for cytotoxicity studies.
Tox21 Assay Protocol Summary:
The mixture of Hek293 cell suspension and reagents were dispensed at 600cells/6 ul/well in 1536-well tissue culture treated black solid bottom plates using a Multidrop dispenser. After the assay plates were incubated at a 37 C/5% CO2 incubator for 5 hours, 23 nL of compounds dissolved in DMSO, positive and negative controls was transferred to the assay plate by a pintool work station. The plates were incubated at 37 C for 40 hours. The luminescence intensity were measured at 0h, 8h, 16h, 24h, 32h and 40h time points using ViewLux plate reader during compound treatment.
Potency is the fitted concentration of half-maximal effect.

Row | SMILES | activity change, negative = cytotoxicity | Potency
1 | COc1cc(Cc2cnc(N)nc2N)cc(OC)c1OC | -21% (inactive) | 
2 | CCN(CC)CCCC(C)Nc1ccnc2cc(Cl)ccc12 (stereo not given) | -11.3% [at 6.97 µM] (inactive) | 
3 | CCCCC(CC)CO (stereo not given) |  | inactive
4 | Cc1cnc(C(=O)NCCc2ccc(S(=O)(=O)NC(=O)NC3CCCCC3)cc2)cn1 | 10.5% [at 35.3 µM] (inactive) | 
5 | C=C(C)C(=O)O[C@H]1C[C@@H]2CC[C@@]1(C)C2(C)C |  | 15.4 µM (active) and inactive
6 | CCc1cccc(C)c1N |  | inactive
7 | O=C(Oc1ccccc1)c1ccccc1 |  | inactive
8 | CC[C@H](C)C(=O)O[C@H]1C[C@@H](C)C=C2C=C[C@H](C)[C@H](CC[C@@H]3C[C@@H](O)CC(=O)O3)[C@H]21 |  | inactive
9 | C#C[C@]1(O)CC[C@H]2[C@@H]3CCC4=CC(=O)CC[C@@H]4[C@H]3CC[C@@]21C | -8.77% [at 35.3 µM] (inactive) | 
10 | Cc1occc(=O)c1O |  | inactive
11 | OCCOCCOCCO |  | inactive
12 | FC(F)(F)c1ccc(Cl)c(Cl)c1 |  | inactive
13 | O=S(=O)(O)c1ccc2ccccc2c1 |  | inactive
14 | O=C(O)c1cc(C(=O)O)cc(S(=O)(=O)O)c1 |  | inactive
15 | CCCCCCCC(=O)OC |  | inactive
16 | CC(=O)OCC(=O)[C@@]12N=C(C)O[C@@H]1C[C@H]1[C@@H]3CCC4=CC(=O)C=C[C@]4(C)[C@H]3[C@@H](O)C[C@@]12C |  | inactive
17 | CC(=O)CC(=O)Nc1ccccc1C |  | inactive
18 | CCCCCCCCCCCCS |  | inactive
19 | C[C@H]1C[C@@H]2[C@H]([C@@H](O)C[C@@]3(C)[C@H]2CC[C@]3(O)C(=O)CO)[C@@]2(C)C=CC(=O)C=C12 |  | inactive
20 | CCCCC(CC)COC(=O)C(C#N)=C(c1ccccc1)c1ccccc1 (stereo not given) | -24.8% [at 35.3 µM] (inactive) | 

Row | SMILES | activity change, negative = cytotoxicity | Potency
21 | c1ccc2scnc2c1 |  | inactive
22 | COc1ccc(NC(C)=O)cc1N |  | inactive
23 | CC(O)COCC(C)O (stereo not given) |  | inactive
24 | Cc1cc(C)c(C)cc1C |  | inactive
25 | ON=C1CCCCC1 |  | inactive
26 | CCCSc1ccc2nc(NC(=O)OC)[nH]c2c1 | -21.6% [at 35.3 µM] (inactive) | 
27 | Cc1cccnc1 |  | inactive
28 | CCCC(C)=O |  | inactive
29 | Oc1cccc2ccccc12 |  | inactive
30 | CC1=CCC2CC1C2(C)C (stereo not given) |  | inactive
31 | CCCCCCCCCCCCCCCO |  | inactive
32 | CCCCC(CC)COC(=O)CS (stereo not given) | 5.34% (inactive) | 
33 | CC(C)CC(=O)CC(C)C |  | inactive
34 | C[C@H]1C[C@H]2[C@@H]3CCC4=CC(=O)C=C[C@]4(C)[C@@]3(F)[C@@H](O)C[C@]2(C)[C@@]1(O)C(=O)CO |  | inactive
35 | CC(=O)Nc1cccc(O)c1 |  | inactive
36 | O=S1(=O)CC=CC1 |  | inactive
37 | CC(=O)Nc1ccccc1 |  | inactive
38 | CCC(O)OC(O)CC (stereo not given) |  | inactive
39 | Cc1ccc2oc(=O)ccc2c1 |  | inactive
40 | C=C(C)C(=O)Nc1ccc(Cl)c(Cl)c1 |  | 22.1 µM (active) and 21.8 µM (active)
